From PubChem BioAssay AID1626 (SRMLSC, 2009) come the findings set out here.

Out of some 220,000 compounds screened, about 2,000 (0.91%) were called active. Inconclusive results (about 2%) are left out. A selection follows. Potency and affinity values are given separately. Values without a mark were called inactive. No stated cut-off is given here; in the data, inconclusive means inhibition above about 80% without an active follow-up result; inactive means below that; test concentration not stated here.

This assay in a line: M. tuberculosis H37Rv growth inhibitors, H37Rv strain (AID 1626).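 Further: bacteria incubated seven days before Alamar blue readout; 0% = bacteria only wells and 100% = bacteria with antibiotic wells.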 The conditions noted are these: active compounds read high, concentration not given here.
In general, inhibition refers to the change of the read-out against control, counted positive when it falls. For the molecule `COc1ccc2cc(C(=O)N3CCCCCC3)sc(=O)c2c1OC`, the inhibition was -2.1%.

On to `CCCCCC(=O)N1CC2(CC(c3cccc(NC(=O)CC(c4ccccc4)c4ccccc4)c3)=NO2)C[C@@H]1C(N)=O` (some centres undefined), for which the inhibition is 11.1%.

Take `Cc1nc(CNS(=O)(=O)c2cccs2)cs1`: the inhibition was 5.2%.

As for `Nc1ccc(/C=C/c2ccc3ncccc3c2)cc1`, the inhibition is 17.8%.

Take `c1ccc2c(c1)ccc1ncccc12`: the inhibition is -7.23%.

For the molecule `COc1cccc(-c2ccc(C#N)c(=O)[nH]2)c1`, the inhibition is -3.44%.

Turning to `O=C(Nc1cccc(O)c1)c1cccc(S(=O)(=O)N2CCCC2)c1`, the inhibition is -5.4%.

For `C/C(=C\C(=O)c1cccnc1)Nc1ccc(O)cc1`, the inhibition is -6.05%.

Turning to `O=C(Nc1ccccc1O)c1ccccc1O`, the inhibition is 0.57%.

Consider `CC(=O)Nc1ccccc1O`, for which the inhibition was -3.72%.

`C/C(=C\C(=O)c1ccccc1)Nc1ccc(O)cc1`: the inhibition is -1.7%.

Consider `COc1ccc(NC(=S)NC(C)c2ccncc2)cc1OC` (centres undefined), for which the inhibition is 0.92%.

As for `O=C(O/N=C(\c1ccccc1)c1ccccn1)c1cccc2ccccc12`, the inhibition was 4.72%.

For the molecule `CCN(CC(=O)NCc1cccs1)c1ccc(S(=O)(=O)N2CCN(C)CC2)cn1`, the inhibition was -7.08%.

Turning to `COc1ccc(-c2csc(/C(C#N)=C\c3ccc(OC)c([N+](=O)[O-])c3)n2)cc1`, the inhibition was 5.82%.

With `COc1ccc(-c2csc(/C(C#N)=C\c3ccc(O)c([N+](=O)[O-])c3)n2)cc1OC`, the inhibition is 73.4%.

As to `COc1ccc(S(=O)(=O)N2CCCCC2)cc1NC(=O)c1cc(C)on1`, the inhibition is -0.76%.

Consider `CNC(=S)Nn1cnc2ccccc21`, for which the inhibition was 0.16%.

For `c1ccc(-c2ccc(-n3ccnc3)cc2)cc1`, the inhibition is 1.87%.

Regarding `COc1ccc(-n2ccnc2)cc1`, the inhibition was 1.8%.

With `COc1ccc(OC)c(N2C(=O)CC(Cc3ccc(Cl)cc3)C2=O)c1` (centres undefined), the inhibition is -4.41%.

As to `Cc1nc2ccccc2c(=O)n1/N=C/C=C/c1ccccc1`, the inhibition is -2.49%.

Regarding `COc1cc2c(cc1OC)C1(NCC2)C(=O)Nc2ccccc21` (centres undefined), the inhibition is 0.79%.

With `COc1ccc2c(c1)C1(Nc3ccccc3C(=O)N1c1ccccc1)C(=O)N2` (centres undefined), the inhibition was -1.38%.

Consider `COc1ccc(C(=O)C2CCCN(Cc3ccc4nonc4c3)C2)c(OC)c1` (centres undefined), for which the inhibition is 4.61%.

For the molecule `CC(C)NC(=O)NC(=O)CSc1ccccc1F`, the inhibition is 8.25%.

As to `COc1ccc(-c2cn[nH]c2N)cc1`, the inhibition was 3.3%.

In the case of `Nc1[nH]ncc1-c1ccccc1`, the inhibition is 48.5%.

For `O=C(NCc1cn2ccsc2n1)c1cccs1`, the inhibition was 2.94%.
